Compounds without any hit were thinned out: in the full panel of roughly 83,000, 20% have a hit.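 Activity criterion: percent growth below 10, measured after cells in 96-well plates were exposed to a single compound concentration for 48 hours.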 A number with no mark means an inactive call. Active and inactive are the calls of the source.

Some test systems named below: SK-MEL-2 melanoma; SN12C renal; UO-31 renal; TK-10 renal; ACHN renal; CAKI-1 renal; CCRF-CEM leukemia; MOLT-4 leukemia; SR leukemia; RPMI-8226 leukemia; OVCAR-8 ovarian; OVCAR-5 ovarian; OVCAR-4 ovarian; SK-OV-3 ovarian; IGROV1 ovarian; OVCAR-3 ovarian; HS 578T breast; NCI/ADR-RES ovarian.
Experiment in all cases: NCI-60 one-dose screen, 48 h (100 = growth as untreated, 0 = no growth, -100 = all killed)
Common to all, as to conditions: 10 µM unless noted

`COc1ccc(C(=O)/C=C/c2cccc([N+](=O)[O-])c2)c(OC)c1`: the growth in the test on SK-MEL-2 melanoma is 72.4%; in the test on SN12C renal it was 8.76% (active); in the test on UO-31 renal, -13% (active); in the test on TK-10 renal it was 50%; in the test on ACHN renal, -43.5% (active); in the test on CAKI-1 renal, 24.8%. Further, the growth was 5.85% (active) in the test with CCRF-CEM leukemia; 7.24% (active) in the test on MOLT-4 leukemia; 4.78% (active) with SR leukemia; -16.8% (active) in the test on RPMI-8226 leukemia; 18.2% with OVCAR-8 ovarian; 41.9% in the test with OVCAR-5 ovarian. Further, the growth with OVCAR-4 ovarian was 26.6%; in the test on SK-OV-3 ovarian it was 77%; with IGROV1 ovarian, 7% (active); with OVCAR-3 ovarian it was 18.6%; with HS 578T breast it was 74.6%; in the test on NCI/ADR-RES ovarian, 11.2%.
As for `CCN(CC)CCC(=O)c1cccc2ccccc12`, the growth in the test with SK-MEL-2 melanoma is 114%; in the test with SN12C renal, 102%; with UO-31 renal it was 87.6%; in the test on TK-10 renal it was 109%; with ACHN renal it was 98.8%; in the test with CAKI-1 renal, 90.7%. Further, the growth in the test with CCRF-CEM leukemia is 100%; in the test on MOLT-4 leukemia, 102%; in the test with SR leukemia, 53.4%; in the test with RPMI-8226 leukemia it was 44.4%; in the test on OVCAR-8 ovarian, 104%; in the test on OVCAR-5 ovarian, 98.3%. In addition, the growth was 119% in the test on OVCAR-4 ovarian; 121% in the test on SK-OV-3 ovarian; 101% with IGROV1 ovarian; 113% in the test with OVCAR-3 ovarian; 101% with HS 578T breast; 104% in the test on NCI/ADR-RES ovarian.
Regarding `COc1ccc(C2SCC(=O)N2NC(=O)c2ccc(NC(=O)c3ccccn3)cc2)cc1OC` (centres undefined), the growth with SK-MEL-2 melanoma is 94.5%; in the test on SN12C renal, 97.3%; in the test with UO-31 renal, 89.7%; in the test on TK-10 renal, 90.1%; in the test with ACHN renal it was 99.2%; in the test on CAKI-1 renal, 96.9%. For the same molecule, the growth was 101% with CCRF-CEM leukemia; 92.1% with MOLT-4 leukemia; 90.9% in the test on SR leukemia; 96.3% in the test on RPMI-8226 leukemia; 98% in the test on OVCAR-8 ovarian; 100% in the test on OVCAR-5 ovarian. Moreover, the growth with OVCAR-4 ovarian was 100%; in the test on SK-OV-3 ovarian it was 102%; with IGROV1 ovarian, 101%; in the test with OVCAR-3 ovarian, 101%; with HS 578T breast, 102%; in the test with NCI/ADR-RES ovarian it was 105%.
As for `O=C(CCCn1c2c(sc3ccccc32)c(=O)n2nnc(-c3ccccc3)c12)NCCc1cnc[nH]1`, the growth was -90.3% (active) in the test on SK-MEL-2 melanoma; 1.75% (active) in the test on SN12C renal; -90.3% (active) with UO-31 renal; -89.4% (active) with TK-10 renal; -19.4% (active) with ACHN renal; -84% (active) in the test on CAKI-1 renal. Moreover, the growth with CCRF-CEM leukemia was 38.4%; in the test on MOLT-4 leukemia, 79.4%; in the test with SR leukemia, 55.2%; with RPMI-8226 leukemia, -4.25% (active); in the test with OVCAR-8 ovarian, -50.6% (active); with OVCAR-5 ovarian, -82.1% (active). Besides, the growth in the test with OVCAR-4 ovarian was -92.5% (active); in the test with SK-OV-3 ovarian it was 5.51% (active); in the test with OVCAR-3 ovarian it was -49.7% (active); in the test with HS 578T breast, 23.4%; in the test on NCI/ADR-RES ovarian, 21.2%.
In the case of `COc1ccc(S(=O)(=O)Nc2cc(/C=C\c3cc(OC)c(OC)c(OC)c3)cc(OC)c2OC)cc1OC`, the growth in the test on SK-MEL-2 melanoma was 36.6%; in the test on SN12C renal, 45%; in the test with UO-31 renal, 40.7%; in the test with TK-10 renal, 73.4%; in the test with ACHN renal it was 45.1%; with CAKI-1 renal, 24.4%. Moreover, the growth in the test with CCRF-CEM leukemia was 9.18% (active); with MOLT-4 leukemia, 17.1%; in the test with SR leukemia, 20%; in the test on RPMI-8226 leukemia it was 25.3%; with OVCAR-8 ovarian, 41%; in the test with OVCAR-5 ovarian, 30.8%. For the same molecule, the growth in the test with OVCAR-4 ovarian is 39.7%; in the test with SK-OV-3 ovarian, 17.1%; in the test with IGROV1 ovarian, 49.5%; with OVCAR-3 ovarian, -18.2% (active); with HS 578T breast, 8.3% (active); with NCI/ADR-RES ovarian, 12.6%.
`O=C(O)C(Cc1ccccc1)N1C(=O)/C(=C/C(Cl)=C/c2ccc([N+](=O)[O-])cc2)SC1=S` (centres undefined): the growth with SK-MEL-2 melanoma is 9.02% (active); in the test with SN12C renal, 8.76% (active); in the test with UO-31 renal it was 29.4%; in the test on TK-10 renal it was 50.1%; with ACHN renal, 40.7%; with CAKI-1 renal, 6.47% (active). For the same molecule, the growth with CCRF-CEM leukemia is 4.14% (active); in the test on MOLT-4 leukemia it was 0.405% (active); with SR leukemia it was 5.32% (active); with RPMI-8226 leukemia it was -6.22% (active); in the test on OVCAR-8 ovarian, 12.1%; with OVCAR-5 ovarian, 137%. Also, the growth in the test on OVCAR-4 ovarian was 7.24% (active); in the test on SK-OV-3 ovarian it was 83.4%; with IGROV1 ovarian, 36.3%; in the test with OVCAR-3 ovarian, 10.7%; with HS 578T breast it was 44.6%; in the test on NCI/ADR-RES ovarian, 68.7%.
As to `Oc1ccc(Cl)cc1-c1cc(-c2ccc(Cl)cc2)n[nH]1`, the growth is 90.7% in the test on SK-MEL-2 melanoma; 61.5% with SN12C renal; 29% with UO-31 renal; 102% in the test with TK-10 renal; 52.8% in the test on ACHN renal; 47.7% in the test with CAKI-1 renal. Besides, the growth in the test on CCRF-CEM leukemia was 36.7%; in the test on MOLT-4 leukemia, 39.5%; with SR leukemia it was 41.6%; in the test on RPMI-8226 leukemia, 40.4%; with OVCAR-8 ovarian it was 72.5%; in the test on OVCAR-5 ovarian, 73.3%. Moreover, the growth in the test with OVCAR-4 ovarian was 35%; in the test with SK-OV-3 ovarian, 79%; in the test with IGROV1 ovarian it was 34.5%; in the test on HS 578T breast, 81.5%; with NCI/ADR-RES ovarian, 65.1%.
Consider `C=CCN=C1NC(=O)/C(=C/c2cc(C(C)(C)C)c(O)c(C(C)(C)C)c2)S1`, for which the growth was 40.1% in the test on SK-MEL-2 melanoma; 91% with SN12C renal; 67% in the test on UO-31 renal; 79.4% in the test on TK-10 renal; 87% in the test with ACHN renal; 47.8% in the test with CAKI-1 renal. The growth was 69.4% with CCRF-CEM leukemia; 47.4% with MOLT-4 leukemia; 32.9% in the test on SR leukemia; 92.1% in the test on RPMI-8226 leukemia; 95.8% in the test with OVCAR-8 ovarian; 92.1% in the test on OVCAR-5 ovarian. For the same molecule, the growth is 70.3% in the test with OVCAR-4 ovarian; 85.7% with IGROV1 ovarian; 46.9% with OVCAR-3 ovarian; 76.9% in the test on HS 578T breast; 70% with NCI/ADR-RES ovarian.
In the case of `COc1ccc(S(=O)(=O)NCCNc2nccc(-c3c(-c4ccccc4)nc4sccn34)n2)cc1`, the growth was 2.98% (active) in the test with SK-MEL-2 melanoma; 27.5% with SN12C renal; 18.6% in the test on UO-31 renal; 47% in the test with TK-10 renal; 10.3% in the test on ACHN renal; 18.3% in the test on CAKI-1 renal. In addition, the growth with CCRF-CEM leukemia was 22.8%; in the test with MOLT-4 leukemia, 5.16% (active); with SR leukemia, 12.8%; in the test with RPMI-8226 leukemia, 27.4%; in the test on OVCAR-8 ovarian, 26.7%; in the test on OVCAR-5 ovarian, 73.8%. For the same molecule, the growth with OVCAR-4 ovarian was 27.8%; in the test with SK-OV-3 ovarian, 23%; in the test with IGROV1 ovarian, 6.6% (active); with OVCAR-3 ovarian, 12.4%; with HS 578T breast, 47%; in the test with NCI/ADR-RES ovarian, 17.1%.

These data come from PubChem BioAssay (NCI).
